Test [1] can be described thus: inhibitors of TNFa-induced NFkB p65 translocation, primary screen, imaging, HUVEC, MLSMR starter and 10KST1 sets (AID 438;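 active = inhibition above 20% together with a positive visual image hit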;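 also: compound added about 3h40 before a 20 min TNFalpha stimulation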;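 as to inhibition: signal is the nuclear over cytoplasmic p65 intensity ratio per well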). The following applies: HUVEC TNFa-induced p65 nuclear translocation; cell count: measured here: nuclei count (cytotoxicity indicator), at 2.08 µM; inhibition: at 2 µM, stronger effect = higher value, 0% TNFa-plus-vehicle, 100% no-TNFa wells.
Test [2] is described as follows: inhibitors of mutant huntingtin aggregation, primary screen, imaging, exon1htt(103Q)mCFP cells, high-content imaging (AID 483;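 active = visual image review flags a hit and inhibition of aggregation exceeds 20%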;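 also: compound exposure lasted 3 days before fixation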;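 as to nuclei count: percent of the per-plate median nuclei count of sample wells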). Conditions: exon1htt(103Q)mCFP cell line, aggregate imaging, at 2 µM; inhibition of aggregation: stronger effect = higher value; nuclei count: measured here: cell count, toxicity.
A short description of test [3]: inhibitors of E-selectin induction by TNFa, primary screen, imaging, HUVEC, immunofluorescence, MLSMR starter and 10KST1 sets (AID 487;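 active = visually confirmed hit in the image check and inhibition above 20%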;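 as to inhibition: signal is fraction of cell area covered by stained E-selectin grains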;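 as to nuclei count: 100% = median nuclei count of all wells on the same plate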). The following applies: HUVEC TNFalpha-induced E-selectin immunofluorescence imaging, at 2 µM; inhibition: stronger effect = higher value; nuclei count: measured here: cell number, toxicity.
Test [4] deals with Voltage-gated potassium channel subunit beta-2 (Rattus norvegicus) (UniProt P62483). In words: KvBeta enzyme negative modulators, primary screen, biochemical, NADPH fluorescence (AID 622;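 active = fluorescence slope higher than the sample average by over 3 SD, cut at about -0.22 in these data, passing the limit was not always enough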;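 also: slope of raw intensity against log time taken from 70 to 1610 s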). Conditions: recombinant KvBeta, 4-cyanobenzaldehyde reduction, at 10 µM, stronger effect = higher value.
Test [5] shares this target. The experiment in a line: KvBeta positive modulators, primary screen, biochemical, NADPH fluorescence (AID 623).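 Also: fluorescence intensity change per second fitted from 20 to 320 s.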 Conditions: Recombinant KvBeta, NADPH fluorescence decrease slope, 10 min; at 10 µM; stronger effect = lower value.
Test [6] has as its target Alpha-2C adrenergic receptor (Homo sapiens) (UniProt P18825). In words: modulators of alpha2C/GIRK thallium flux, primary screen, cell-based, HEK293 alpha2C/GIRK1/2 (AID 624;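 active = fluorescence slope after compound addition differing from the mean of all screened samples at 99.7% confidence, in either direction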;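 also: slope of fluorescence ratio to pre-addition baseline per second over 15 to 24 s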). Conditions: thallium flux BTC fluorescence, at 10 µM, actives lie on both sides.
Test [7] is described as follows: inhibitors of Sendai virus-induced IRF3 signaling, primary screen, TLR/RLR signaling modifier project, cell-based, Sendai virus stimulus, luciferase, 10K MLSCN set (AID 602276;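 active = inhibition at or above 50% at 10 µM; inactive = inhibition below 50%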;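 also: firefly luciferase from ISG56 promoter only with Renilla not read in this screen; 0% = Sendai virus plus DMSO and 100% = medium plus DMSO without virus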). The following applies: HEK293 RL24 IRF3 luciferase reporter, at 10 µM, stronger effect = higher value. In general terms: In a reporter assay the amount or activity of a reporter protein is the signal.

Test [8] can be described thus: inhibitors of poly I:C-induced TLR3 signaling, primary screen, cell-based, poly I:C stimulus, luciferase, 10K MLSCN set (AID 602277;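 active = inhibition of the reporter signal at or above 50%; inactive = inhibition below 50%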). Conditions: HEK293-TLR3 RL24 IRF3 luciferase reporter, at 10 µM, stronger effect = higher value.

SMILES strings stand for the structures. Activity calls are given as the source filed them.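 The calls were made as follows, unless noted: active = NADPH fluorescence slope more negative than the mean of all samples by about 3 SD, 99.7% confidence; inactive = the rest.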

Voltage-gated potassium channel subunit beta-2 (Rattus norvegicus), sequence (P62483 whole entry, looked up): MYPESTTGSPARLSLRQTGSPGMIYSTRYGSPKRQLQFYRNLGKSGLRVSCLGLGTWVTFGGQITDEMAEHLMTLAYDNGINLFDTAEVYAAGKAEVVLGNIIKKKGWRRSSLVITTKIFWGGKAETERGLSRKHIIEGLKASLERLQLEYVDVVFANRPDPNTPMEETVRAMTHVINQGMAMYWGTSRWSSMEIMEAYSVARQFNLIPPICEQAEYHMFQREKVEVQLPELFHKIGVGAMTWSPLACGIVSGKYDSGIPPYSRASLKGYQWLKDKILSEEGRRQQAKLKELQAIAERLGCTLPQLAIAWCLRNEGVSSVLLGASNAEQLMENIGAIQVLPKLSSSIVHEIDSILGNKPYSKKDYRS
Alpha-2C adrenergic receptor (Homo sapiens), sequence (P18825 whole entry, looked up): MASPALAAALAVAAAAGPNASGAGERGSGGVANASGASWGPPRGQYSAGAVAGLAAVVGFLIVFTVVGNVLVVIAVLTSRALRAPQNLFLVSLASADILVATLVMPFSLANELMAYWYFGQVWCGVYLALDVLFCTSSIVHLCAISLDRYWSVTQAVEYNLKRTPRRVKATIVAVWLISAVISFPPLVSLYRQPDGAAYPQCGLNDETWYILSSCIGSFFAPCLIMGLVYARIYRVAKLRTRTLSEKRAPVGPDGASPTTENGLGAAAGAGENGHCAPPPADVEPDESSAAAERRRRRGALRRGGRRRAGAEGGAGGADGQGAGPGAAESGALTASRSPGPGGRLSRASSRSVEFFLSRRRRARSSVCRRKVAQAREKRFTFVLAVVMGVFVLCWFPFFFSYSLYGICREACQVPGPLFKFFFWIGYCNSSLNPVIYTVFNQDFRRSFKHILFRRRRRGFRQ

Take `OC1C=CSc2nc3ccccc3n21` (stereo not given): the cell count in test [1] came out at 398. The inhibition in test [1] is 4.9% (inactive); in test [3], -50.3% (inactive); in test [7] it was 4.8% (inactive); in test [8], 17.8% (inactive). Besides, the inhibition of aggregation in test [2] was -12.9% (inactive). Moreover, the nuclei count was 102% in test [2] and 113% in test [3]. Also, the fluorescence slope in test [4] was -0.467 (inactive). The NADPH fluorescence slope in test [5] is -3.8e-05 (inactive). Also, in test [6], the slope is 0.00527 (inactive).
On to `COc1ccccc1NC(=O)c1cc2n(n1)C(C(F)(F)F)CC(c1ccc3c(c1)OCO3)N2` (stereo not given), for which the cell count in test [1] was found to be 479. For the same molecule, the inhibition in test [1] was 2.4% (inactive); in test [3] it was -14.9% (inactive); in test [7] it was -5.6% (inactive); in test [8], -16.2% (inactive). Besides, the inhibition of aggregation in test [2] is 5.1% (inactive). Moreover, the nuclei count in test [2] is 109%; in test [3], 110%. For the same molecule, in test [4], the fluorescence slope was -0.629 (inactive). Besides, the NADPH fluorescence slope in test [5] was 6.1e-06 (inactive). The slope in test [6] was 0.00604 (inactive).
Regarding `COc1ccc(OC)c(NC(=O)CSc2nnc(Cc3cccn3C)n2-c2ccc(F)cc2)c1`, the cell count in test [1] amounted to 671. For the same molecule, the inhibition in test [1] is -3.4% (inactive); in test [3] it was -40.2% (inactive); in test [7] it was 19.4% (inactive); in test [8], 30.1% (inactive). Besides, the inhibition of aggregation in test [2] is 14.8% (inactive). Also, the results for the nuclei count in test [2] and in test [3] were 86.6% and 106%, respectively. The fluorescence slope in test [4] is -0.609 (inactive). Also, the NADPH fluorescence slope in test [5] is 1.6e-05 (inactive). For the same molecule, the slope in test [6] was 0.00527 (inactive).
With `CS(=O)(=O)NCC(c1cccnc1)N1CCN(c2ccc(F)cc2)CC1` (stereo not given), the cell count in test [1] came to 250. Also, the inhibition in test [1] is -10.2% (inactive); in test [3] it was 27.3% (inactive); in test [7], -3.05% (inactive); in test [8] it was 1.56% (inactive). In addition, the inhibition of aggregation in test [2] is 15.1% (inactive). The nuclei count in test [2] turned out to be 33.8%; in test [3], 72.4%. Further, the fluorescence slope in test [4] was -0.34 (inactive). Moreover, the NADPH fluorescence slope in test [5] is -4.2e-05 (inactive). Further, the slope in test [6] was 0.00483 (inactive).
For the molecule `Cc1ccc(C(=O)Nc2ccc3c(c2)OCO3)cc1S(=O)(=O)N1CCCC1`, in test [1], the cell count was 396. Further, the inhibition in test [1] was 0% (inactive); in test [3] it was 14.2% (inactive); in test [7], 10.6% (inactive); in test [8], -64.5% (inactive). In test [2], the inhibition of aggregation is 12.6% (inactive). For the same molecule, the nuclei count is 83.3% in test [2] and 107% in test [3]. Also, in test [4], the fluorescence slope was -0.398 (inactive). In test [5], the NADPH fluorescence slope was 1.4e-05 (inactive). Also, in test [6], the slope is 0.00564 (inactive).
`CCn1cc(S(=O)(=O)CC(=O)Nc2ccc(OC)cc2)c2ccccc21`: the cell count in test [1] amounted to 624. Moreover, the inhibition in test [1] is -2.4% (inactive); in test [3], -16.8% (inactive); in test [7], 7.03% (inactive); in test [8] it was 16.6% (inactive). Moreover, the inhibition of aggregation in test [2] was 7% (inactive). Moreover, the nuclei count in test [2] stood at 82.1%; in test [3] it was 115%. The fluorescence slope in test [4] was -0.528 (inactive). Further, the NADPH fluorescence slope in test [5] is -4.7e-05 (inactive). Further, the slope in test [6] is 0.00751 (inactive).
`Cc1nn(C(=O)c2ccc3c(c2)OCO3)c(N)c1-c1ccccc1`: the cell count in test [1] worked out at 581. The inhibition was 5.1% (inactive) in test [1], -19.8% (inactive) in test [3], -23.3% (inactive) in test [7] and -108% (inactive) in test [8]. The inhibition of aggregation in test [2] is 11.7% (inactive). Further, the nuclei count in test [2] amounted to 91.3%; in test [3] it was 106%. The fluorescence slope in test [4] is -0.451 (inactive). For the same molecule, the NADPH fluorescence slope in test [5] was 1.4e-05 (inactive). Besides, in test [6], the slope was 0.00618 (inactive).
With `COc1ccccc1OCC(=O)N1CCNC1=O`, the cell count in test [1] is 652. For the same molecule, the inhibition is 2.2% (inactive) in test [1], -78.6% (inactive) in test [3], 0.107% (inactive) in test [7] and 20.1% (inactive) in test [8]. Moreover, the inhibition of aggregation in test [2] is -1.9% (inactive). Also, the nuclei count was 101% in test [2] and 104% in test [3]. In test [4], the fluorescence slope was -0.548 (inactive). Besides, the NADPH fluorescence slope in test [5] was -4.2e-06 (inactive). Further, the slope in test [6] is 0.00602 (inactive).
Consider `COC(=O)CC1C(=O)NCCN1C(=O)NC1CCCCC1` (stereo not given), for which the cell count in test [1] was determined as 714. The inhibition in test [1] is -4.5% (inactive); in test [3] it was -116% (inactive); in test [7], -2.45% (inactive); in test [8] it was 2.41% (inactive). Also, in test [2], the inhibition of aggregation is -18.8% (inactive). Also, the nuclei count in test [2] and in test [3] was 110% throughout. The fluorescence slope in test [4] is -0.559 (inactive). The NADPH fluorescence slope in test [5] is -1.3e-05 (inactive). In addition, the slope in test [6] was 0.0059 (inactive).
Take `Cc1ccc(S(=O)(=O)N2CCOCC2)cc1C(=O)Nc1nc(-c2cccnc2)cs1`: the cell count in test [1] was 294. Moreover, the inhibition in test [1] was 10.3% (inactive); in test [3] it was -22.3% (inactive); in test [7] it was 7.72% (inactive); in test [8], 15.3% (inactive). For the same molecule, in test [2], the inhibition of aggregation was -1.2% (inactive). The nuclei count in test [2] stood at 99.3%; in test [3] it was 100%. Besides, the fluorescence slope in test [4] is -0.527 (inactive). Besides, the NADPH fluorescence slope in test [5] was 2.5e-05 (inactive). In test [6], the slope was 0.00585 (inactive).

One may read the inhibition as the relative decrease from the control value, in per cent.

(Values after PubChem BioAssay.)
